Calls of active or inactive are those of the source.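 Rule for the calls: active = compounds killing one labelled cell type while sparing the other, by normalised counts and ratio limits, not self-fluorescent; inactive = the rest.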 Numbered stars: 1 amine (or outer) side, 2 acyl side, 3 side chain; on linkers, the order of the positions; unused ones are H or OH. Bridge positions count the residues as written; N and C are the ends. Square brackets hold non-standard residues; d marks the D form. Peptide text beside a SMILES is read from it. I, II: the chains in the order shown. * marks the point of attachment. ξ: configuration not given here. Actinocin(9to1) = Cc1c2oc3c(C)ccc(C(=O)[*:1])c3nc-2c(C(=O)[*:2])c(N)c1=O; ΔAla(E,3-NHCONH2) = NC(=O)N/C=C(/N)C(=O)O; X1 = NC1=NCCC(C(N[*:1])C(=O)[*:2])N1; Heptanoyl(6-Me) = CC(C)CCCCC(=O)*; NMeV = CN[CH](C(=O)O)C(C)C; ξβ3hOrn = NCCCC(N)CC(=O)*; Orn = NCCC[CH](N)C(=O)O; Dab = NCC[CH](N)C(=O)O; Dap = NC[CH](N)C(=O)O; Sar = CNCC(=O)O
Test: EMT-state selective cytotoxicity in co-culture – imaging, PC-3E GFP, TEM4-18 mCherry, primary screen (AID 1345086);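 note: normalised mesenchymal count divided by normalised epithelial count so high means epithelial killing; cells exposed to compound for 72 h before imaging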
Conditions: PC-3E GFP / TEM4-18 mCherry co-culture, imaging cell counts; at 1 µM; actives lie on both sides; counts scaled to control wells, 1 = unselective

| Structure (SMILES) | red/green cell ratio (normalised) |
| --- | --- |
| CO/N=C(\C(=O)NC1C(=O)N2C(C(=O)OCOC(=O)C(C)(C)C)=C(/C=C\c3scnc3C)CSC12)c1csc(N)n1 (centres undefined) | 0.92 (inactive) |
| CC(C)CC1NC(=O)C(CCCN)NC(=O)C(C(C)C)NC(=O)C2CCCN2C(=O)C(Cc2ccccc2)NC(=O)C(CC(C)C)NC(=O)C(CCCN)NC(=O)C(C(C)C)NC(=O)C2CCCN2C(=O)C(Cc2ccccc2)NC1=O (centres undefined) (cyclo(FPV[Orn]LFPV[Orn]L); configuration not given here) | 0.94 (inactive) |
| CN(Cc1cnc2nc(N)nc(N)c2n1)c1ccc(C(=O)NC(CCC(=O)O)C(=O)O)cc1 (centres undefined) | 0.89 (inactive) |
| CC(=O)OC1CCC2C3CCc4cc(O)ccc4C3CCC12C (centres undefined) | 0.88 (inactive) |
| O=C1O[C@H](C(O)CO)C(O)=C1O (some centres undefined) | 1.21 (inactive) |
| CO/N=C(/C(=O)N[C@@H]1C(=O)N2C(C(=O)O)=C(CSc3nc(=O)c(O)nn3C)CS[C@H]12)c1csc(N)n1 | 1.22 (inactive) |
| NCCCC(N)CC(=O)NCC1NC(=O)C(CO)NC(=O)C(N)CNC(=O)C(C2CCN=C(N)N2)NC(=O)/C(=C\NC(N)=O)NC1=O (stereo not drawn) (H-[Dap]S[Dap](ξβ3hOrn)[ΔAla(E,3-NHCONH2)][X1]; lactam 1-C; configuration not given here) | 0.98 (inactive) |
| CCCCCCCCCCCCCCCC(=O)O[C@@H]1[C@@H](O)[C@@H](O)C([C@H](NC(=O)[C@@H]2C[C@@H](CCC)CN2C)[C@H](C)Cl)O[C@@H]1SC (some centres undefined) | 0.93 (inactive) |
| CO/N=C(/C(=O)NC1C(=O)N2C(C(=O)OC(C)OC(C)=O)=C(COC(N)=O)CSC12)c1ccco1 (centres undefined) | 1.1 (inactive) |
| O=C(N[C@@H](CO)[C@H](O)c1ccc([N+](=O)[O-])cc1)C(Cl)Cl | 0.9 (inactive) |
| C[C@]12C=CC(=O)C=C1CCC1C2[C@@H](O)C[C@@]2(C)C1CC[C@]2(O)C(=O)COC(=O)CCC(=O)O (some centres undefined) | 0.99 (inactive) |
| CC(=O)O[C@@]12CO[C@@H]1C[C@H](O)[C@@]1(C)C(=O)[C@H](O)C3=C(C)[C@@H](OC(=O)[C@H](O)[C@@H](NC(=O)OC(C)(C)C)c4ccccc4)C[C@@](O)([C@@H](OC(=O)c4ccccc4)C12)C3(C)C (some centres undefined) | 1.12 (inactive) |
| CC(C)(Oc1ccc(C(=O)c2ccc(Cl)cc2)cc1)C(=O)O | 1.11 (inactive) |
| CC1=C(C(=O)O)N2C(=O)[C@@H](NC(=O)C(N)c3ccc(O)cc3)[C@H]2SC1 (some centres undefined) | 1.2 (inactive) |
| CCC(=O)OCC(=O)[C@@]1(OC(=O)CC)[C@@H](C)CC2C3CCC4=CC(=O)C=C[C@]4(C)C3(F)[C@@H](O)C[C@@]21C (some centres undefined) | 1.32 (inactive) |
| C/C=C\C1=C(C(=O)O)N2C(=O)C(NC(=O)C(N)c3ccc(O)cc3)C2SC1 (centres undefined) | 1.07 (inactive) |
| C[C@H]1CC2C([C@@H](O)C[C@@]3(C)C2CC[C@]3(O)C(=O)COC(=O)CCC(=O)O)[C@@]2(C)C=CC(=O)C=C12 (some centres undefined) | 0.8 (inactive) |
| NCC1CCCCC1CC(=O)O (centres undefined) | 0.8 (inactive) |
| CC1=C(C(=O)O)N2C(=O)[C@@H](NC(=O)[C@H](N)C3=CCC=CC3)C2SC1 (some centres undefined) | 1 (inactive) |
| CC[C@@H]1OC(=O)C[C@@H](O)[C@H](C)[C@@H](O[C@@H]2O[C@H](C)[C@@H](O)[C@H](N(C)C)[C@H]2O)[C@@H](CCN2C[C@H](C)C[C@H](C)C2)C[C@@H](C)C(=O)/C=C/C(C)=C\[C@@H]1CO[C@@H]1O[C@H](C)[C@@H](O)[C@@H](OC)[C@H]1OC | 0.98 (inactive) |

| Structure (SMILES) | red/green cell ratio (normalised) |
| --- | --- |
| CCC(C)C1NC(=O)C(CCN)NC(=O)C(NC(=O)C(CCN)NC(=O)C(NC(=O)C(CCN)NC(=O)CCCCC(C)C)C(C)O)CCNC(=O)C(C(C)O)NC(=O)C(CCN)NC(=O)C(CCN)NC(=O)C(C(C)CC)NC1=O (centres undefined) ({Heptanoyl(6-Me)}-[Dab]T[Dab][Dab][Dab]II[Dab][Dab]T; lactam 4-C; configuration not given here) | 0.79 (inactive) |
| COc1cc(NS(C)(=O)=O)ccc1Cc1c2ccccc2nc2ccccc12 | 0.96 (inactive) |
| C[C@H](N[C@@H](CCc1ccccc1)C(=O)O)C(=O)N1CCC[C@H]1C(=O)O | 0.88 (inactive) |
| CC(CCC(=O)O)[C@H]1CCC2C3C(=O)C[C@@H]4CC(=O)CC[C@]4(C)C3CC(=O)[C@@]21C (some centres undefined) | 1.13 (inactive) |
| CC1OC1P(=O)(O)O (centres undefined) | 1.09 (inactive) |
| CC1C/C=C/C=C/C=C/C=C/C(O[C@@H]2O[C@H](C)[C@@H](O)[C@H](N)[C@@H]2O)CC2OC(O)(CC(O)CC3OC3/C=C/C(=O)O1)CC(O)C2C(=O)O (some centres undefined) | 1.02 (inactive) |
| CC(=O)OCC(=O)[C@@]1(OC(C)=O)[C@@H](C)CC2C3C[C@H](F)C4=CC(=O)C=C[C@]4(C)[C@@]3(F)[C@@H](O)C[C@@]21C (some centres undefined) | 1.18 (inactive) |
| CC(C)c1c(C(=O)c2ccccc2)c(-c2ccccc2)c(-c2ccc(F)cc2)n1CC[C@@H](O)C[C@@H](O)CC(=O)O | 0.86 (inactive) |
| CCC(C)C(=O)O[C@H]1C[C@H](O)C=C2C=C[C@H](C)[C@H](CC[C@@H](O)C[C@@H](O)CC(=O)O)C21 (some centres undefined) | 0.96 (inactive) |
| C#C[C@]1(OC(C)=O)CCC2C3CCC4=C/C(=N/O)CCC4C3CC[C@@]21CC (some centres undefined) | 0.75 (inactive) |
| CC(=O)O[C@]1(C(C)=O)CCC2C3C=C(Cl)C4=CC(=O)CC[C@]4(C)C3CC[C@@]21C (some centres undefined) | 1.17 (inactive) |
| N[C@H](Cc1cc(I)c(Oc2ccc(O)c(I)c2)c(I)c1)C(=O)O | 0.97 (inactive) |
| CC(C)(C)NC[C@H](O)COc1ccccc1C1CCCC1 | 1.04 (inactive) |
| COCC1=C(C(=O)OC(C)OC(=O)OC(C)C)N2C(=O)[C@@H](NC(=O)/C(=N/OC)c3csc(N)n3)[C@H]2SC1 (some centres undefined) | 1.05 (inactive) |
| CCCCCCCCCCC[C@@H](C[C@H]1OC(=O)[C@H]1CCCCCC)OC(=O)[C@@H](CC(C)C)NC=O | 1.11 (inactive) |
| Cc1c2oc3c(C)ccc(C(=O)OC(C)C4NC(=O)C(C(C)C)N(C)C(=O)CN(C)C(=O)C5CCCN5C(=O)C(C(C)C)NC4=O)c3nc-2c(C(=O)OC(C)C2NC(=O)C(C(C)C)N(C)C(=O)CN(C)C(=O)C3CCCN3C(=O)C(C(C)C)NC2=O)c(N)c1=O (centres undefined) (I: cyclo([Sar][NMeV]TVP) / II: cyclo([Sar][NMeV]TVP); linker I:3-II:3 via Actinocin(9to1); configuration not given here) | 1.97 (active) |
| OC[C@H]1OC([S-])[C@H](O)[C@@H](O)[C@@H]1O.[Au+] (some centres undefined) | 0.82 (inactive) |
| CC(C)=CCC/C(C)=C/COc1ccc2ccc(=O)oc2c1 | 1.07 (inactive) |
| NC(Cc1c[nH]c2ccccc12)C(=O)O (centres undefined) | 1.24 (inactive) |
